In PubChem BioAssay:

Assay: glutamate transport activators, MN-1 cells, MN-1 cell line (AID 1612);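 further: tested at 1 µM final; 0% = mean of DMSO vehicle wells on each plate; positive means more glutamate uptake than control and negative means less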
Conditions: MN-1 motor neuron cells, stronger effect = higher value
In the case of `C1CCN2C[C@@H]3CC(CN4CCCC[C@@H]34)[C@H]2C1`, the glutamate uptake change is reported as -9.72%.
Compound `CC(Oc1ccccc1)C(=O)NC1C(=O)N2C(C(=O)O)C(C)(C)S[C@H]12` (stereo partly specified) has a glutamate uptake change of 4.57%.
For `CC(NC(=O)C(NC(=O)OCc1ccccc1)C(C)C)C(=O)NC(CC(=O)O)C(=O)OC(F)F` (stereo unspecified), the glutamate uptake change was 2.37%.
For `CC[C@@H](C(=O)C(C)[C@@H](O)[C@H](C)CCc1ccc(C)c(O)c1C(=O)O)C1OC(CC)(C2CC[C@](O)(CC)[C@H](C)O2)C[C@@H]1C` (stereo partly specified), the glutamate uptake change was -67.2%.
With `C[C@]12CCC3c4ccc(OC(=O)CCC(=O)O)cc4CCC3C1CCC2=O` (stereo partly specified) the glutamate uptake change was -14.3%.
Compound `CCC[C@@H]1C[C@@H](C(=O)NC(C(C)Cl)C2O[C@H](SC)[C@H](O)[C@@H](O)[C@H]2O)N(C)C1` (stereo partly specified) has a glutamate uptake change of -13%.
With `CC[C@@]1(O)C[C@H](OC2CC(N(C)C)C(OC3CC(O)C(OC4CCC(=O)C(C)O4)C(C)O3)C(C)O2)c2c(cc3c(c2O)C(=O)c2c(O)cccc2C3=O)[C@H]1C(=O)OC` (stereo partly specified) the glutamate uptake change was 47.8%.
In the case of `O=c1c(O)cc2c(O)oc3c(=O)c(O)cc4c3c2c1CC=4O`, the glutamate uptake change is reported as -0.57%.
`CC(=O)N[C@@H](Cc1c[nH]c2ccccc12)C(N)=O` showed a glutamate uptake change of -9.38%.
Compound `C=C1C(=O)OC2C1CCC1(C)CCC=C(C)C21` (stereo unspecified) has a glutamate uptake change of 0.76%.
Work on `O=c1cc(-c2ccccc2)oc2cc(O)c(O)cc12` yielded a glutamate uptake change of 11%.
`CCCCC(=O)OC1(C(=O)CO)C(C)CC2C3CCC4=CC(=O)C=CC4(C)[C@@]3(F)[C@@H](O)CC21C` (stereo partly specified) showed a glutamate uptake change of 9.55%.
Compound `CN[C@@H]1[C@H](O)[C@H](NC)[C@H]2O[C@@]3(O)C(=O)C[C@@H](C)O[C@H]3OC2[C@H]1O` (stereo partly specified) has a glutamate uptake change of 4.38%.

Assay: GFP-Q80 aggregate reduction, neuronal-like cells, cell-based, NGF-treated PC12, GFPQ80 (AID 1614);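 further: lower means fewer inclusions and 0 means no inclusions at all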
Conditions: PC12 NGF-treated GFP-polyQ80 inclusion reduction
`C1CCN2C[C@@H]3CC(CN4CCCC[C@@H]34)[C@H]2C1` showed an inclusion score of 2.
For `CC(Oc1ccccc1)C(=O)NC1C(=O)N2C(C(=O)O)C(C)(C)S[C@H]12` (stereo partly specified), the inclusion score was 2.
Compound `CC(NC(=O)C(NC(=O)OCc1ccccc1)C(C)C)C(=O)NC(CC(=O)O)C(=O)OC(F)F` (stereo unspecified) has an inclusion score of 2.
In the case of `C[C@]12CCC3c4ccc(OC(=O)CCC(=O)O)cc4CCC3C1CCC2=O` (stereo partly specified), the inclusion score is reported as 2.
In the case of `CCC[C@@H]1C[C@@H](C(=O)NC(C(C)Cl)C2O[C@H](SC)[C@H](O)[C@@H](O)[C@H]2O)N(C)C1` (stereo partly specified), the inclusion score is reported as 2.
`O=c1c(O)cc2c(O)oc3c(=O)c(O)cc4c3c2c1CC=4O` showed an inclusion score of 2.
`O=c1cc(-c2ccccc2)oc2cc(O)c(O)cc12` gave an inclusion score of 2.
Compound `CN[C@@H]1[C@H](O)[C@H](NC)[C@H]2O[C@@]3(O)C(=O)C[C@@H](C)O[C@H]3OC2[C@H]1O` (stereo partly specified) has an inclusion score of 2.
